Screening data: PubChem, The Scripps Research Institute Molecular Screening Center
hcDAF-12 act: activators of H. contortus DAF-12 nuclear receptor | HEK293 hcDAF-12 lit1-tk-luc reporter, luminescence; 0% DMSO, 100% Δ7-dafachronic acid | activation, % at 6.8 µM | 370,000 tested, 1.4% active;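 active means activation above the mean of all tested compounds plus 3 SD, cut at about 5.5% in these data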;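 further: 100% = response to 3 µM Δ7-dafachronic acid high control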
hgDAF-12 ag: hgDAF-12 agonism, primary luciferase screen; 370,000 tested, 1.8% active; activation, % at 6.8 µM; HEK293 GAL4-hgDAF12 UAS-luciferase reporter, agonist luminescence; normalized to butyrate control;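 active means activation above a cutoff set at the mean of all screened compounds plus 3 SD, cut at about 10% in these data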;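 further: 0% = DMSO wells and 100% = sodium butyrate wells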
DAX1 inh-1: inhibits human nuclear receptor DAX1; P51843; HEK293 Gal4-DAX1 luciferase reporter, luminescence; inhibition, % at 6.75 µM; 340,000 tested, 0.99% active; AID 504766;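 active means inhibition above the mean over all tested compounds plus 3 SD, cut at about 4.2% in these data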;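 further: 0% = DAX1-transfected cells with DMSO and 100% = empty-vector control cells with DMSO; inhibition shows as a rise in luminescence from relieved DAX1 repression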
DAX1 inh-2: DAX1 (NR0B1) inhibition, primary screen. 370,000 tested, 1.1% active. HEK293T StAR-luciferase reporter, SF-1/DAX-1 repression relief. inhibition, % at 6.8 µM;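 active means inhibition above the mean over all tested compounds plus 3 SD, cut at about 3.6% in these data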;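 further: 0% = DAX-1 cells with DMSO and 100% = cells lacking DAX-1 with DMSO; higher inhibition means more luminescence from relief of DAX-1 repression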
ssDAF12 agonist: activates DAF-12 receptor from parasite S. stercoralis; AID 652126; HEK293 ssDAF-12/GRIP1 lit1-tk-luc reporter, luminescence; % of 3 µM dafachronic acid response; 370,000 tested, 1% active; activation, % at 6.8 µM;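 active means activation above the mean over all tested compounds plus 3 SD, cut at about 0.9% in these data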;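 further: 0% = DMSO-only wells and 100% = 3 µM delta7-dafachronic acid wells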
LXR ag: activates human LXR-beta, counter-screen for hcDAF-12 agonists; AID 743027; 3,400 tested, under 10 active; activation, % at 6.8 µM; HEK293 Gal4-LXR tk-luc reporter, luminescence, 24 h; normalized: DMSO 0%, positive control 100%; shares compounds with hcDAF-12 act;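 active means mean percent activation of the reporter above a cutoff set as the average over tested compounds plus their standard deviation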
Target sequence (P55055 whole entry, looked up, the tested form may be a part): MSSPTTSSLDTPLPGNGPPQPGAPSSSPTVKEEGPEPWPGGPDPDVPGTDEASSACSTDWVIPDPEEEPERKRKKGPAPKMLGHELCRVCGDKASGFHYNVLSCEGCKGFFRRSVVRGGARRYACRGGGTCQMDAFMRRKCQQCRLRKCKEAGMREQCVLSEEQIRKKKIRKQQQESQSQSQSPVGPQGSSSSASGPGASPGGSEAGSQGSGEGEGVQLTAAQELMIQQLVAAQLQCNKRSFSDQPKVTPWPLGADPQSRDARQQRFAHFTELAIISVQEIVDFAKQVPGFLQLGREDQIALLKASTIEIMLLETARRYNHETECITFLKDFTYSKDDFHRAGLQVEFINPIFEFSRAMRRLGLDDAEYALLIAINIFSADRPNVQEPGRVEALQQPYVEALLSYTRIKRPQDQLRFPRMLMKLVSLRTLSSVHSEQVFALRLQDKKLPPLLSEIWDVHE
hcDAF12 ag: hcDAF-12 agonism, confirmation assay; 3,400 tested, 61% active; activation, % at 6.8 µM; shares compounds with hcDAF-12 act; HEK293 hcDAF-12 lit1-tk-luc reporter, luminescence; % of Δ7-dafachronic acid response;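 active means mean activation across triplicate tests above the threshold derived from the earlier primary screen, cut at about 5.5% in these data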;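 further: 0% = DMSO only wells and 100% = 3 µM Δ7-dafachronic acid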
Numbers without * were called inactive; . = no result given. Rows were chosen to be rich in hits. Some 4.1% of all compounds tested hit in one or more screens of this group.

SMILES	hcDAF-12 act	hgDAF-12 ag	DAX1 inh-1	DAX1 inh-2	ssDAF12 agonist	LXR ag	hcDAF12 ag
Cc1ccccc1C(=O)N(CC(=O)Nc1sc(C)c(C)c1C(N)=O)C1CCCC1	-1.7	-1.2	-1.3	-0.4	-1.2	.	.
COc1c(OC(C)=O)ccc(/C=C/c2ccc3cccc(OC)c3n2)c1[N+](=O)[O-]	1.8	4.2	-0.4	0.6	-1.1	.	.
O=C(Nc1cc(-c2nc3ccccc3s2)ccc1Cl)c1ccc2c(c1)OCO2	9.9*	11.0*	3.0	1.6	1.6*	0.2	6.3*
O=C(CSc1nc2sc3c(c2c(=O)n1-c1ccc(Cl)cc1)CCC3)Nc1ccc(C(=O)O)cc1	7.9*	-0.5	.	0.7	-0.8	-0.2	2.5
CCCCN1CCN(C2=Nc3ccccc3Sc3ccccc32)CC1	-2.3	1.9	.	0.4	-1.4	.	.
O=C(Nn1cnnc1)c1cc(-c2ccccn2)nc2ccccc12	10.9*	5.6	0.2	1.6	1.3*	-0.2	4.1
O=C(NCc1ccccc1Cl)c1csc(COCCO)n1	-0.5	2.8	.	1.4	-1.0	.	.
COc1ccc(-c2cn3ccccc3n2)cc1OC	12.6*	10.8*	2.3	1.6	3.1*	0.6	12.9*
CCOC(=O)c1cc2c(c(-c3ccccc3)n1)[C@@H](CCO)N(S(=O)(=O)C(C)(C)C)C2	-0.2	-1.2	-1.4	0.1	-0.3	.	.
Cc1cc(C)c(S(=O)(=O)NCCn2c(C)cc3ccccc32)c(C)c1	7.1*	7.9	-0.2	-1.2	0.8	-0.2	0.1
CC(=O)NNc1ncnc2ccccc12	10.0*	5.1	8.7*	0.9	0.8	-0.2	3.7
O=C(NCc1ccccc1)c1cc(-c2cccs2)on1	1.2	5.3	1.9	1.3	-0.9	.	.
COC(=O)c1c(NC(=O)Cc2ccccc2)sc2c1CCN(C(C)C)C2	-1.6	4.8	0.6	0.6	-1.7	.	.
O=C1c2cccc3cc([N+](=O)[O-])cc(c23)C(=O)N1CCN1CCCC1	44.5*	-0.8	1.7	-1.8	7.1*	1.5	16.7*
CCOc1ccc(-c2cn(-c3ccc(OC)cc3)c(SC)n2)cc1	7.0*	11.0*	0.3	2.5	-1.2	0.5	2.3
Clc1ccccc1-c1nc(-c2ccc(Br)o2)no1	15.1*	21.5*	5.6*	2.1	3.5*	2.1	17.6*
Cc1ccc(C)c(NCC(=O)c2ccc(Cl)cc2)c1	7.1*	12.4*	-1.1	0.5	0.7	-0.2	0.7
CCOC(=O)N1CCN(c2ncnc3c2cnn3-c2ccc(OC)cc2)CC1	-0.1	1.6	-0.2	-0.9	-1.7	.	.
COc1ccccc1-c1nnc(-c2ccc(C)cc2)o1	8.0*	11.5*	8.4*	2.2	0.5	1.0	8.5*
COC(=O)c1sccc1NC(=O)c1ccc(C(C)C)cc1	7.1*	4.0	1.2	0.3	0.2	0.2	6.8*
CC(C)[C@H](NC(=O)[C@@H](N)Cc1ccccc1)C(=O)N1CCC2CCN(Cc3ccccc3)CC21 (stereo not given in full)	0.9	-2.1	.	-1.2	-1.4	.	.
COc1ccccc1N(Cc1ccccc1)S(=O)(=O)c1cccc(C(=O)Nc2ccc(C(C)=O)cc2)c1	11.5*	8.0	1.2	0.6	0.0	-0.2	2.6
Cc1c(C(=O)NC2CCN(Cc3ccccc3)C2)oc2c(Cl)cccc12 (stereo not given)	7.0*	-0.9	0.1	0.3	-0.6	-0.3	2.1
O=C(c1cc2ccccc2oc1=O)N(Cc1ccccc1)Cc1ccc2c(c1)OCO2	-2.0	-2.9	-2.7	-0.5	-1.3	.	.
O=C(C1CCC1)n1ccc2ccc(-c3ccc4ccn(Cc5ccccc5)c4c3)cc21	2.8	5.8	.	0.6	-0.1	.	.
SMILES	hcDAF-12 act	hgDAF-12 ag	DAX1 inh-1	DAX1 inh-2	ssDAF12 agonist	LXR ag	hcDAF12 ag
COc1ccc(C)c2sc(=NC(=O)c3ccccc3)n(C)c12	10.0*	3.5	1.0	2.4	0.4	1.9	13.2*
Cc1ccc(-n2c(C(C)C)nc3oc4ccccc4c(=O)c3c2=O)cc1	11.9*	11.8*	6.0*	2.1	2.9*	0.9	12.9*
CC(C)(C)c1ccc(C(=O)NCCC(=O)N2CCCC2)cc1	7.0*	12.3*	3.0	1.7	0.4	0.9	4.9
S=C(NCCCN1CCOCC1)Nc1ccc(-c2nc3ccccc3[nH]2)cc1	-1.9	1.7	0.5	-2.0	-1.7	.	.
C/C(=N\NC(=S)Nc1ccc(C)c(C)c1)c1ccc(N2CCOCC2)cc1	6.9*	3.4	0.2	0.1	-0.2	-0.2	2.3
CC1CCc2c(nc3sc4c(c3c2N)CCCC4)C1 (stereo not given)	7.1*	20.6*	1.3	1.6	-0.4	0.6	2.0
CCCc1nc2oc3ccccc3c(=O)c2c(=O)n1-c1ccc(C)cc1	10.9*	8.7	.	1.5	1.9*	0.7	12.1*
O=[N+]([O-])c1ccccc1N/N=C/c1c[nH]c2ccccc12	10.7*	20.6*	3.1	2.7	2.5*	1.4	17.2*
Cc1ccc2c(c1)Sc1c(ccc3ccccc13)N2	13.9*	20.8*	4.8*	3.2	3.2*	1.1	8.0*
CC(=O)N1CCc2cc(S(=O)(=O)NCCC(=O)N(C)Cc3ccccc3F)ccc21	-3.3	-3.4	.	-0.3	-1.1	.	.
Nc1cc2c3c(cccc3c1)C(=O)N(CCN1CCCC1)C2=O	16.0*	-6.0	-0.9	-0.9	1.8*	0.1	11.8*
Cc1ccc2c(c1)sc(=NC(=O)c1cccs1)n2C	7.9*	15.5*	-4.1	2.2	1.6*	1.4	23.2*
Cc1ccc(-c2nc3ccccc3s2)cc1NC(=O)c1ccc2c(c1)OCO2	-1.6	-1.8	0.0	-0.1	-0.5	.	.
CC(COc1cccc(C#N)c1)CN1CCC(C(O)(c2ccccc2)c2ccccc2)CC1 (stereo not given)	1.1	0.4	.	0.8	-0.8	.	.
CC(C)CNC(=O)C(=O)NCCCN1CCOCC1	1.2	-2.7	-0.2	-1.0	-2.0	.	.
CC(=O)N(NC(=O)c1ccc(C)cc1)C1CC(=O)N(c2ccccc2Cl)C1=O (stereo not given)	8.6*	-2.4	0.3	-0.7	-1.6	-0.2	1.6
Nc1[nH]c(C(=O)c2ccc(Br)cc2)c(-c2ccccn2)c1C(=O)NCCc1c[nH]c2ccccc12	-0.2	-0.8	.	-1.0	0.0	.	.
Cc1ccc(C(=O)Nc2nc3ccc(S(C)(=O)=O)cc3s2)s1	3.9	7.2	0.7	1.5	-0.3	.	.
Cn1c(=N)n(CC(=O)c2ccccc2)c2ccccc21	18.4*	10.7*	.	2.9	2.5*	1.8	25.0*
O=C(Cc1c(F)cccc1Cl)Nc1nc2ccccc2s1	0.5	5.6	1.0	0.3	-1.6	.	.
